Only some compounds are listed: those with a hit (about 3.3% of all), similar ones and a draw of the others.
697 NFkB inh = inhibitors of PMA/ionomycin-induced NF-kB reporter, 697 cells, primary screen, B-cell NF-kB inhibitor project, cell-based, luminescence, uHTS | hit rate 0.33% among 330,000 | 697 B-cell NF-kB luciferase reporter, 16 h | inhibition, % at 4 µM; in the data active = inhibition above about 35%
esBAF inh = Bmi1 luciferase reporter increase in mESCs, primary screen, esBAF inhibitor project, mouse ES cells, Bmi1 luciferase knock-in, single point | reporter increase, % at 12.5 µM | 24 h; 100% = twice the neutral-well signal | hit rate 2% among 350,000 | AID 602393, 2012; in the data active = activation above about 40%;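 also: 0% = median of the plate's neutral control wells and 100% = double that signal; a rise in the Bmi1 reporter signal indicates esBAF inhibition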
Gli-Sufu antag = Gli-Sufu pathway antagonists, primary screen, luciferase luminescence, Sufu-KO-LIGHT cells, uHTS. Sufu-KO-LIGHT fibroblasts, Gli luciferase reporter luminescence. inhibition, % at 5 µM. hit rate 0.74% among 340,000. AID 588413, 2011;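 active = inhibition above about 55%, limit read from the data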;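 also: 0% = DMSO-treated cells and 100% = wells with medium but no cells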
SMARCA2 act = SMARCA2 (BRM) function activators, primary screen, cell-based, luminescence, high throughput; MG213 cells, MMTV-luciferase reporter, dexamethasone, overnight; AID 652017, 2013; activation, % at 9.1 µM; hit rate 1% among 370,000; in the data active = activation above about 7.8%;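 also: 0% = vehicle wells and 100% = reference activator wells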
Jurkat NFkB inh = inhibitors of induced NF-kB luciferase reporter, primary screen, TCR NF-kB activation inhibitor project, cell-based, luminescence, uHTS. inhibition, % at 4 µM. hit rate 0.53% among 330,000. Jurkat, PMA/ionomycin-induced NF-kB luciferase reporter; in the data active = inhibition above about 50%
Jurkat NFkB conf = PMA/ionomycin-induced NF-kB reporter inhibitors, Jurkat retest, confirmation, T-cell NF-kB inhibitor project, cell-based, luminescence, single concentration | inhibition, % at 4 µM | shares compounds with Jurkat NFkB inh | Jurkat NF-kB luciferase, 16 h | hit rate 27% among 2,700;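 active = inhibition reaching about 45% at 4 µM in either replicate, limit read from the data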;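 also: plate controls were PMA/ionomycin stimulated DMSO wells for no effect and unstimulated DMSO wells for full effect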
An asterisk follows results filed as active.

How did Cc1noc(C)c1NC(=O)N(C)C[C@H]1Oc2c(NC(=O)NC(C)C)cccc2C(=O)N([C@@H](C)CO)C[C@@H]1C do in these assays?
esBAF inh: 0.7

Results for c1cncc(-c2nc3ccccc3[nH]2)c1 ?
697 NFkB inh: 15.3; Gli-Sufu antag: -9.2; SMARCA2 act: -1.7; Jurkat NFkB inh: 0.4

Results for CCOc1ccccc1NC(=O)Cn1nnc(C(=O)NCc2ccco2)c1N ?
697 NFkB inh: 12.8; esBAF inh: -12.1; Gli-Sufu antag: 26.0; SMARCA2 act: 1.9; Jurkat NFkB inh: 69.4*; Jurkat NFkB conf: 56.0*

How did CCOc1ccc(NC(=O)c2cc3c(C)nc4ccccc4c3o2)cc1 do in these assays?
697 NFkB inh: -68.9; esBAF inh: -8.7; Gli-Sufu antag: 21.1; SMARCA2 act: -1.9; Jurkat NFkB inh: 59.6*; Jurkat NFkB conf: 41.2

Results for CCOC(=O)Cc1n[nH]c(=O)c2ccccc12 ?
697 NFkB inh: 15.0; esBAF inh: -0.6; Gli-Sufu antag: -11.2; SMARCA2 act: -1.6; Jurkat NFkB inh: 3.5

What do the screens show for `CC1=C([N+](=O)[O-])C(c2cccc(Br)c2)C2=C(N1)c1ccccc1C2=O` (stereo not given)?
697 NFkB inh: -13.6; Gli-Sufu antag: 35.7; SMARCA2 act: 1.7; Jurkat NFkB inh: 53.8*; Jurkat NFkB conf: 19.6

Results for C[C@H](CO)N1C[C@H](C)[C@@H](CN(C)Cc2ccc(Cl)c(Cl)c2)Oc2ccc(NC(=O)CCCN(C)C)cc2CC1=O ?
esBAF inh: -4.3

How did CCC(=O)N1C[C@@H](C)[C@H](OC)CN(C)C(=O)c2cc(NC(=O)Nc3ccccc3)ccc2OC[C@H]1C do in these assays?
esBAF inh: -0.4

Results for Cc1ccc(Nc2nc(-c3ccc(O)c(O)c3)cs2)nc1 ?
697 NFkB inh: -33.7; Gli-Sufu antag: 64.2*; SMARCA2 act: -2.2; Jurkat NFkB inh: 53.2*; Jurkat NFkB conf: -0.7

What do the screens show for `CCC(=O)N[C@H]1CC[C@@H](CCn2cc(CN(C)C)nn2)O[C@H]1CO`?
esBAF inh: -3.3

How did O=C1C2C3C=CC(C3)C2C(=O)N1c1ccc(-c2nc3ccccc3o2)cc1 (stereo not given) do in these assays?
697 NFkB inh: -106.9; Gli-Sufu antag: 24.2; SMARCA2 act: 3.5; Jurkat NFkB inh: -172.3; Jurkat NFkB conf: -55.1

What do the screens show for `CN(C)C(=O)C[C@H]1C[C@H]2c3cc(NS(C)(=O)=O)ccc3O[C@H]2[C@H](CO)O1`?
esBAF inh: 3.1

What do the screens show for `CC1=C(C(=O)Nc2cccc(F)c2)C(c2ccsc2)C2=C(CC(C)(C)CC2=O)N1` (stereo not given)?
697 NFkB inh: -33.3; Gli-Sufu antag: 14.1; SMARCA2 act: -3.5; Jurkat NFkB inh: 50.4*; Jurkat NFkB conf: 6.8

How did Cc1cc(C)nc(SC2=CS(=O)(=O)c3ccccc32)n1 do in these assays?
697 NFkB inh: 0.0; esBAF inh: 7.2; Gli-Sufu antag: 12.6; SMARCA2 act: -0.1; Jurkat NFkB inh: 49.7

How did Cc1noc(C)c1S(=O)(=O)Nc1ccc2c(c1)C(=O)N([C@@H](C)CO)C[C@H](C)[C@H](CN(C)Cc1ccc3c(c1)OCO3)O2 do in these assays?
esBAF inh: 3.0

What do the screens show for `O=[N+]([O-])c1ccc(O)c(/C=N/Nc2nc3ccccc3[nH]2)c1`?
697 NFkB inh: -65.0; Gli-Sufu antag: 11.7; SMARCA2 act: -3.8; Jurkat NFkB inh: 55.3*; Jurkat NFkB conf: 33.9

Results for COc1ccc(S(=O)(=O)Nc2ccc3c(c2)C(=O)N([C@@H](C)CO)C[C@@H](C)[C@H](CN(C)C(=O)Nc2ccc(C(F)(F)F)cc2)OCCCC[C@H](C)O3)cc1 ?
esBAF inh: -4.5

What do the screens show for `Cc1nc(SCC(=O)Nc2nc3ccccc3s2)c(C#N)c(C)c1C`?
697 NFkB inh: 32.7; Gli-Sufu antag: 90.1*; SMARCA2 act: -10.0; Jurkat NFkB inh: 89.5*; Jurkat NFkB conf: 89.0*
